Assay outcomes from PubChem BioAssay.
MITF TRPM1 inh – reduces MITF-dependent TRPM1 promoter luciferase signal; SK-MEL-5 TRPM1 promoter luciferase, 24 h; inhibition, % at 12.5 µM; 0.83% of 330,000 active;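 active = mean inhibition across replicates of 60% or more, whatever share of single replicates reaches that level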
LMP1 NFkB inh – Epstein-Barr LMP1 NF-kappaB reporter inhibition | LMP1-induced NF-kappaB luciferase reporter cells, luminescence | inhibition, % at 12.5 µM | 0.69% of 350,000 active; in the data active = inhibition above about 41%;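 also: 0% = neutral control wells and 100% = reference inhibitor control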
Peg3 promoter – inhibitors of Peg3 promoter | 1.7% of 360,000 active | HeLa PEG-Prom luciferase reporter, luminescence, overnight | inhibition, % at 20 µM;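 active = inhibition of at least 50% at 20 µM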
TWEAK Fn14 block – inhibitors of TWEAK-Fn14 interaction signaling | TWEAK-stimulated Fn14 reporter cells, luciferase luminescence, 8 h | 2% of 360,000 active | inhibition, % at 10 µM; in the data active = inhibition above about 50%
HIF-2a inh – HIF-2a inhibition. 786-0 RCC cells HIF-2a reporter, luciferase luminescence, overnight. inhibition, % at 18.8 µM. 0.72% of 360,000 active. AID 624352;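 active = inhibition of the luminescence signal of 40% or more relative to plate controls, in a single-dose primary screen at 18.75 µM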
TROY signal inh – blocks TROY-dependent signaling in reporter cells. Q293 LMP1-TROYcd NF-kB luciferase reporter, 4 h. inhibition, % at 10 µM. 0.98% of 360,000 active. AID 1347056;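 active = compounds whose plate-normalised and pattern-corrected inhibition of the luciferase reporter signal at the single screening dose is 50% or more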
Numbers without * were called inactive. Compounds with a hit are over-represented: about 4% of the library has one in this group of screens.

Screening Cc1ccccc1CSc1nnc([C@@H]2CCCN2)o1 returned MITF TRPM1 inh -4, LMP1 NFkB inh 53*, Peg3 promoter -11, TWEAK Fn14 block -16, HIF-2a inh 10 and TROY signal inh -8.
Screening Cc1ccc(S(=O)(=O)N(C)C[C@@H]2Oc3ncc(C#CCC(C)C)cc3C(=O)N([C@H](C)CO)C[C@H]2C)cc1 returned LMP1 NFkB inh 0, Peg3 promoter 16, TWEAK Fn14 block -36, HIF-2a inh 11 and TROY signal inh 8.
O=S1c2ccccc2Sc2ccccc21 was read as MITF TRPM1 inh -6, LMP1 NFkB inh 5, Peg3 promoter 14, TWEAK Fn14 block 5, HIF-2a inh 8 and TROY signal inh -5.
`CCOC(=O)C(=CNc1ccc(-c2ccco2)c(Cl)c1)C(=O)OCC` gave MITF TRPM1 inh 8, LMP1 NFkB inh 47*, Peg3 promoter -7, TWEAK Fn14 block 3, HIF-2a inh -25 and TROY signal inh 10.
Cc1c(C(=O)NCc2ccc3c(c2)OCO3)oc2ccc(S(=O)(=O)N3CCCCCC3)cc12 was read as MITF TRPM1 inh 6, LMP1 NFkB inh 14, Peg3 promoter 22, TWEAK Fn14 block 49, HIF-2a inh 26 and TROY signal inh 13.
Screening O=C(COC(=O)CCN1C(=O)/C(=C\C=C\c2ccccc2)SC1=S)Nc1cc(F)ccc1F returned MITF TRPM1 inh 63*, LMP1 NFkB inh 18, Peg3 promoter -10, TWEAK Fn14 block 55*, HIF-2a inh 83* and TROY signal inh 25.
`O=C(Nc1ncc([N+](=O)[O-])s1)c1cccs1` gave MITF TRPM1 inh -15, LMP1 NFkB inh -3, Peg3 promoter -136, TWEAK Fn14 block 47, HIF-2a inh -177 and TROY signal inh -16.
`CC(C)c1ccc2c(c1)C1(NN=C(c3ccccc3)S1)C(=O)N2` (stereo not given) gave MITF TRPM1 inh 44, LMP1 NFkB inh 9, Peg3 promoter -65, TWEAK Fn14 block 18, HIF-2a inh -238 and TROY signal inh 38.
`CC(=O)Nc1ccc(C(=O)Nc2ccc(S(=O)(=O)NCC3CCCO3)cc2)cc1` (stereo not given) gave MITF TRPM1 inh 10, LMP1 NFkB inh 0, Peg3 promoter 7, TWEAK Fn14 block -4, HIF-2a inh 5 and TROY signal inh -22.
For COc1cc(CN(C)c2ncnc3sccc23)ccc1OC(F)F the results were MITF TRPM1 inh 3, LMP1 NFkB inh 8, Peg3 promoter 14, TWEAK Fn14 block 7, HIF-2a inh -4 and TROY signal inh 8.
Screening CCCOc1ccccc1N/C(=N/c1nc(C)cc(C)n1)NC(=O)COc1ccc(OC)cc1 returned MITF TRPM1 inh 1, LMP1 NFkB inh 24, Peg3 promoter 30, TWEAK Fn14 block 53*, HIF-2a inh 10 and TROY signal inh 18.
`CCN(CC)CCNc1ccc(CO)c2oc3ccccc3c(=O)c12` gave LMP1 NFkB inh 1, Peg3 promoter 7, TWEAK Fn14 block -30, HIF-2a inh 40* and TROY signal inh -30.
Screening O=C1CCCN1CCCNc1nc(NCc2ccccc2)nc2ccsc12 returned Peg3 promoter 21, TWEAK Fn14 block 13, HIF-2a inh 5 and TROY signal inh 23.
`CCc1ccc([C@H]2[C@@H]3C(=O)C[C@@H]4C(=O)N(Cc5ccccc5)C(=O)[C@@H]4[C@@H]3CN2S(=O)(=O)c2ccc(C)cc2)cc1` gave Peg3 promoter -16, TWEAK Fn14 block 17, HIF-2a inh -9 and TROY signal inh 1.
For O=C(/C=C/c1cc(Br)ccc1F)OCC(=O)N1CCCC1 the results were MITF TRPM1 inh 13, LMP1 NFkB inh -2, Peg3 promoter -6, TWEAK Fn14 block 3, HIF-2a inh -3 and TROY signal inh -2.
For CC(/C=N/N1CCN(c2ccc(C)cc2)CC1)=C\c1ccccc1 the results were MITF TRPM1 inh 6, LMP1 NFkB inh 11, Peg3 promoter -3, TWEAK Fn14 block -1, HIF-2a inh -3 and TROY signal inh 7.
`CN(CC(=O)Nc1ccc(F)cc1)C(=O)c1ccc(N2C(=O)CCC2=O)cc1` gave MITF TRPM1 inh -3, LMP1 NFkB inh -8, Peg3 promoter 9, TWEAK Fn14 block 1, HIF-2a inh 4 and TROY signal inh -15.
`COc1ccc(C(=O)C=Cc2ccc(OCc3ccccc3)c(OC)c2)cc1OC` gave LMP1 NFkB inh 0, Peg3 promoter 80*, TWEAK Fn14 block 29, HIF-2a inh 21 and TROY signal inh -12.
For Cc1ccc(O)c(N)c1 the results were MITF TRPM1 inh -10, LMP1 NFkB inh 4, Peg3 promoter -148, TWEAK Fn14 block 34, HIF-2a inh -58 and TROY signal inh 37.
CC(=O)/C(C#N)=C1\NC(=O)C(Cc2ccc(C)c(C)c2)S1 (stereo not given) was read as MITF TRPM1 inh 18, LMP1 NFkB inh 10, Peg3 promoter 0, TWEAK Fn14 block -24, HIF-2a inh -81 and TROY signal inh -21.
For O=[N+]([O-])c1ccc(P(=O)(Cc2ccccc2)c2ccccc2O)cc1 (stereo not given) the results were MITF TRPM1 inh 1, LMP1 NFkB inh -6, Peg3 promoter 18, TWEAK Fn14 block -16, HIF-2a inh 12 and TROY signal inh 18.
Screening O=C(NNC(=S)Nc1cccc(C(F)(F)F)c1)c1cccc(Cl)c1 returned MITF TRPM1 inh 6, LMP1 NFkB inh 7, Peg3 promoter -11, TWEAK Fn14 block 62*, HIF-2a inh -56 and TROY signal inh 36.
O=C(NCc1ccccc1C(F)(F)F)c1cccc2c1C(=O)c1ccc(N3CCC(N4CCCCC4)CC3)cc1S2(=O)=O was read as LMP1 NFkB inh -28, Peg3 promoter 106*, TWEAK Fn14 block -26, HIF-2a inh -13 and TROY signal inh 4.
COc1ccc(CNCCc2ccc(Cl)cc2)cc1OCc1ccccc1 was read as MITF TRPM1 inh 5, LMP1 NFkB inh -2, Peg3 promoter 78*, TWEAK Fn14 block 15, HIF-2a inh 12 and TROY signal inh 4.
For COc1ccc(/C=C2\SC(=S)N(CCCC(=O)Nc3ccccn3)C2=O)cc1OC the results were MITF TRPM1 inh -9, LMP1 NFkB inh 1, Peg3 promoter 17, TWEAK Fn14 block 52*, HIF-2a inh 40* and TROY signal inh 24.
Screening CC(C)Oc1ccc(CSc2ncn[nH]2)cc1 returned MITF TRPM1 inh -36, LMP1 NFkB inh -15, Peg3 promoter -115, TWEAK Fn14 block -16, HIF-2a inh -127 and TROY signal inh -19.
`c1ccc(CNc2c3ccccc3nc3ccccc23)cc1` gave MITF TRPM1 inh 75*, LMP1 NFkB inh -54, Peg3 promoter 97*, TWEAK Fn14 block -30, HIF-2a inh 44* and TROY signal inh -57.
`COc1cccc(C=Nc2ccc3c(c2)OCCO3)c1O` gave MITF TRPM1 inh 15, LMP1 NFkB inh -8, Peg3 promoter -50, TWEAK Fn14 block 80*, HIF-2a inh 12 and TROY signal inh 68*.
